Whole data set: some 25,000 sequences, median “ln(normalized median fluorescence intensity)” near 6.7, cut for the highest 2% near 10. What follows is part of a selection rich in the highest values, with near analogues and random picks from the rest.

The assay concerns PfHDP1 homeodomain (GST-tagged). Briefly: gcPBM binding intensity (ln(normalized median fluorescence intensity)); higher = stronger DNA binding. In outline:
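Alexa488 anti-GST antibody, scanned at 488 nm, detected GST-tagged P. falciparum DNA-binding domains that had been expressed in E. coli and incubated for 1 h on an Agilent 4 × 180k array. The array carried primer-extended double-stranded 36-bp intergenic genomic probes and negative controls. Binding intensity is the highest Masliner-normalised natural-log median intensity across replicate spots of either orientation of each probe.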
With “GTTTATGTATTATTATGTACGTATCATAATATATAT [XGTACX_site2385]”, the “gcPBM binding intensity (ln)” value is 6.87.
Consider “TATATATCAATATGCACACACAAGAAGTAATTATAA [CACACA_site7487]”, for which the “gcPBM binding intensity (ln)” value turned out to be 9.74.
For “TAGAAATATATTTATTGTACATTGTATATATTATAT [XGTACX_site7584]”, the “gcPBM binding intensity (ln)” value came out at 6.26.
The value for “TACAATTTAAAACACACACACAATAATACATATATA [CACACA_site1251]” was 6.89; that for “TAATAAAAAAAGTGCACACACATAATATATATATAT [CACACA_site3340]” was 9.23; that for “TTTTGTACAAAAATAATGCACACTATATCAAGTTTT [CACACA_site3595]” was 10.4.
The value for “TTTATATTATTATATCTTATTAATTATTTATCATTT [TGCATGCA_negctrl_site73]” was 6.23; that for “ATGTGCACATGTAGAAGTACTTTTTCTTAAAATACT [XGTACX_site8341]” was 10.9.
The value for “TATATATTTCAATAATGTACATATAATATATATATT [XGTACX_site4124]” was 6.6.
As for “TTATAATTTAATAAATGTACATAAATAATATACATA [XGTACX_site7271]”, the “gcPBM binding intensity (ln)” value was found to be 6.14.
In the case of “GATAAATGTATATATGCATGCACATATATTTATACA [TGCATGCA_site748]” it was 8.96.
The value for “AAAAATAATGCACATATATATAATATGTATATGTAT [CACACA_negctrl_site443]” was 11.1.
“TATAAACCCACCTACACACACAACGTAAATGCATTG [CACACA_site2238]”: the “gcPBM binding intensity (ln)” value came out at 6.96.
The value for “TTATATTTTCAGAATAGTACACATATATACATATAT [XGTACX_site2519]” was 6.46; that for “TATATAACCGAGTGCACACACAAAAAAAAAGTGAAC [CACACA_site6806]” was 10.8.
With “TTTTAATATATAGAGTAACAAATTTGTCTATTAATA [CACACA_negctrl_site1495]”, the “gcPBM binding intensity (ln)” value is 6.6.
In the case of AAATACTGTACAAAGGTGCATAAAAAGTGGGGCATA it was 9.07; in that of “TTTGTTTTATCTTATATGCACACGATAAAAAAAAAA [CACACA_site2673]”, 9.69; in that of “TATATATATATATATACATGCATATATATAATATAT [TGCATGCA_site763]”, 9.32.
Regarding “ATATTTTACAAATGCACACATAATTTTTTTTTTTTT [CACACA_site2763]”, the “gcPBM binding intensity (ln)” value is 10.5.
For the sequence “TGTAGAAATGGGTGCACACACATATAAAATCTATAT [CACACA_site7224]”, the “gcPBM binding intensity (ln)” value amounted to 10.4.
In the case of “TATTATAATATATTTGTGCACATAATACCTCCGCTA [GTGCAC_site9570]” it was 10.9.
In the case of “TTTTTTATTATTATGTGTACGAATATGTGCATATAA [XGTACX_site1364]” it was 9.93.
The value for “TTTTCTATGCTAAACACACTCATTGTTACAAGTTTT [CACACA_site5531]” was 6.78; that for “ACATAAAATTGGAGCAAACACACAAGGTTGAAATTA [CACACA_site505]” was 7.16; that for “ATGCTTTTATGCACACGTACAAAAATATTATATAAT [XGTACX_site5589]” was 10.9.
Take TCCAATTGTTCTAGTGTGCACATAAATAAATCTCAT: the “gcPBM binding intensity (ln)” value worked out at 11.
The value for “TTATTTGAACAATATGCACACATTTTATTTATTTTA [CACACA_site3420]” was 10.1; that for “TTAACAAATAAATGCACACATATATATAAATAATAT [CACACA_site28]” was 9.43; that for “AATCTAATATAATGCACACATAAAAAAAAATCAAAC [CACACA_site3633]” was 10.7.
As to “ACAGAATACATATACACACATACAAAAAAGTGCATA [CACACA_site987]”, the “gcPBM binding intensity (ln)” value was 7.81.
In the case of “TTTATCAAAATAAATGCACACAAATTGCACATATCT [CACACA_site8281]” it was 10.9; in that of “TTCTGTATACGGTGTGCACACAATTAAAAAAAAAAA [CACACA_site1416]”, 10.8; in that of “CACATATACTTCTGTGCACACGAATATTTTTCTTCT [CACACA_site1408]”, 11.2.
On to “AAAAAAAAAAAAAACACACACATATAATATATTTAA [CACACA_site1337]”, for which the “gcPBM binding intensity (ln)” value was 6.35.
The value for “AAGAAAAACAATGAGATAAAGAAGAGAAAATATGTC [TGCATGCA_negctrl_site415]” was 6.88.
In the case of “TCTTTAACAAGTTAAACACACATACCTATATACATA [CACACA_site7237]” it was 6.47.
Take “TATTATAAAATATACACATGCAAAAACAAAATTTAC [TGCATGCA_site1051]”: the “gcPBM binding intensity (ln)” value stood at 7.03.
The value for “TACTTTTTAGGAAAGTGTACAAGCATATAAGGAATA [XGTACX_site2834]” was 6.83.
The value for “TAAATGCACATATACACACACCCAATTTTAAGTTTT [CACACA_site7428]” was 11.1; that for “TGTTTATCATATTTGTGTCCTCATTTTTTAGTATCA [XGTACX_site947]” was 6.62.
The value for “TAGCTTATAAGATATGCACACACAACACTTACAAAA [CACACA_site8174]” was 9.5; that for “CATACCCATAAACACACACACATATATACCTATATA [CACACA_site4745]” was 6.87.
As for “CCTTTTTTTTTTTTATGTACTAAAATAAAATTAGAA [XGTACX_site5956]”, the “gcPBM binding intensity (ln)” value turned out to be 6.14.
In the case of “TTTTTATTGTTGCTATATTTATAACAATTTATCATA [GTGCAC_negctrl_site75]”, the “gcPBM binding intensity (ln)” value came to 6.6.
The value for “ATGTATGTGTATATATGTACATAATATATATCTTTT [XGTACX_site8666]” was 6.6; that for “TGGCACTAAAAAAATAAACACACAGATTTATATAAT [CACACA_site8386]” was 6.51.
As to “TTTCAAAATGTGTAAAATAAAAATAATATCATTACA [TGCATGCA_negctrl_site521]”, the “gcPBM binding intensity (ln)” value is 6.42.
The value for “GAAAGAAATAAAGGTGGTACATAAATAAAAACTAAG [XGTACX_site4826]” was 6.97; that for TTTTTAATTTTGTGGGTGCTTTCGTGTTATTATATA was 7.23.
The value for TTTTTATTTTCATATGTGCACTTATATATATATATA was 10.2.
The value for “AATATAATATATTGCACACAAAAAGTGAATTATTCT [CACACA_site1684]” was 10.7; that for “CTATTTAAAATTTGAACACACATTATTTATTTTAAA [CACACA_site3114]” was 6.41.
As for “TTGTACATCTTTTGCACACGTAATGTTATTATAATA [CACACA_site1258]”, the “gcPBM binding intensity (ln)” value came out at 10.7.
Regarding “GTACACCTATAATATACACACAACAAATATGCACAT [CACACA_site6603]”, the “gcPBM binding intensity (ln)” value was determined as 10.2.
The value for “ATATATATTTATATATATATATATATATATATGTAT [GTGCAC_negctrl_site220]” was 7.92; that for “TGTAGTTTGTCCCATGCATGTTCCATTAAAATATAT [TGCATGCA_site854]” was 7.57; that for “TTAATGTTATATGTGTGTACATATAAGTTTAGTAAA [XGTACX_site4651]” was 6.53.
The value for “AACGGGGGTAGTTTTATGCACACGTTTATTAATGCT [CACACA_site3173]” was 9.56; that for “ATTATATATAAGAAGAGTACTGAATATGTGCAATAT [XGTACX_site4471]” was 11.2; that for “TGAATATTCATATGCACACAAATTAATATACATAAT [CACACA_site442]” was 10.3.
In the case of “TTTTATTTAACTCATAATTTTTTAAAAAACAATTAT [XGTACX_negctrl_site19]” it was 6.37; in that of “AAACAAGTAATTGTTATTATTATTATATTATTATTA [CACACA_negctrl_site402]”, 6.12.
As to AGTATAAGCATTATTGTGCACATAATTATAATTTTT, the “gcPBM binding intensity (ln)” value was 11.
For ATATATATATTTAAGGTGCGATTTTGTTATATTTAA, the “gcPBM binding intensity (ln)” value came to 7.89.
In the case of “TATAATATTTGGTGCACACAAATTAACAACTGTTTA [CACACA_site3742]” it was 10.8; in that of “TATGTACACCCATATACACACCTCTATAATATATAT [CACACA_site4563]”, 7.13; in that of ATATATATCTTTTGTGTGCACATATATATAATATAT, 10.9.
The value for “TTTTGTTATAAATAATGTACATATTTATTTAAAATT [XGTACX_site6610]” was 6.25.
The value for TTTAGTGAGTTTGTTGTGCACTGAAAAAATTACAAT was 10.4; that for “TCATACATTTTCCTTGCACACATTTATAATTAATGT [CACACA_site614]” was 8.95; that for “ATCATTTGCATACGCACACACACATAAAAAGAAAAA [CACACA_site355]” was 8.44.
As to “GTTTTTAATGTTTTGACATGCAATATTAAAAATAAT [TGCATGCA_site174]”, the “gcPBM binding intensity (ln)” value amounted to 6.57.
“TTATGTCATAAATGCACACATATATATATACATATA [CACACA_site1588]”: the “gcPBM binding intensity (ln)” value amounted to 10.5.
In the case of “TAATGTTGAGAATTTTGTACATATAGATCAATTTAT [XGTACX_site5426]” it was 6.33; in that of “ATATTTTATTTATATACACACACATATATATATTAT [CACACA_site8177]”, 7.22.
In the case of “AAAGAATACAAAATTGCACACATATTGTGAAAATGT [CACACA_site9327]” it was 9.59; in that of “CCACTAATTATGTGCACACAAATTAAAGGTCTACAA [CACACA_site4259]”, 11.4.
The value for “ATTTAAGATTTAATCACACACATATATATTATATAC [CACACA_site2907]” was 6.55; that for “ATATATACATATAAATGTACATAATTATTATGCACA [XGTACX_site1261]” was 9.09.
As to “AAAATATAATATAATGCACACATAAAAAAAAAAAAA [CACACA_site7989]”, the “gcPBM binding intensity (ln)” value worked out at 9.84.
In the case of “AATGTGCAAACAAACTGTACTTTTTTTTTTTTTTTT [XGTACX_site928]” it was 10.6; in that of “TTCTTAATATTGCATGCACACTATATAATAATTGAA [CACACA_site4720]”, 9.18.
The value for “TATATATATATGTGTACACAAAAAATATTATATTAT [CACACA_site5505]” was 8.81; that for “TAATTATGCCAACACACACACACACCCAACTAAAAA [CACACA_site8823]” was 6.96.
In the case of “TTTAAAAAATTATATTCACACACATACACATATATA [CACACA_site8076]” it was 6.95; in that of “TATATATATATATATACACACATATACATATTGTTT [CACACA_site3499]”, 9.37.
As to “AATCCACTTTTTTATGTTATACAATATAAATTAAAT [XGTACX_negctrl_site446]”, the “gcPBM binding intensity (ln)” value was 6.71.
In the case of “CAAAAAAACAAACACACACACACACCCATATATATA [CACACA_site3653]” it was 6.85.
The value for “GTGCAAAATATTTTTACACACAAATTCTTACAACAG [CACACA_site7556]” was 7.77; that for “CTTATGTGCATACCTACACACTTACAGATATATATA [CACACA_site5622]” was 9.61.

Source of the values: the supplement of paper PMC11417369.
